Screening results deposited in PubChem by Broad Institute.
aSyn UTR act: Activators via SNCA 5'UTR binding, MLPCN | alpha-synuclein 5'UTR reporter, activators screen | activity score, % (tested at 7.5 µM), hits read low | 300,000 tested, 7.1% active | AID 1814; in the data active means activity score below about -60%
* = called active by the depositor. Not all results are given here.

SMILES	aSyn UTR act
FC(F)(F)c1ccc2c(c1)nc1n2CCCC1	-65*
O=C(/C=C/Nc1cccc(C(F)(F)F)c1)c1ccco1	-174*
N=c1oc2cc(O)ccc2cc1C(=O)Nc1ccc(Cl)cc1	-126*
Cc1csc(-c2coc3cc(O)cc(C)c3c2=O)n1	-207*
CSc1ccccc1NC(=O)COc1ccc(Cl)cc1	-62*
O=C(Nc1ccc(Br)cc1)Nc1ccccc1Cl	-129*
COc1ccc(/C=C/C(=O)c2ccc3c(c2)OCO3)c(OC)c1	-85*
N#C/C(=C/Nc1ccccc1)c1ccsc1	-79*
COc1ccc(-c2csc(Nc3cc(C)ccn3)n2)cc1OC	-236*
Cc1cc(C)c2c(N)c(C(=O)Nc3ccccc3Br)sc2n1	-133*
CC1CCC/C(=C\Nc2ccc(O)cc2)C1=O (configuration not stated)	-116*
COc1ccc(N(CC(=O)Nc2cc(Cl)ccc2C)S(=O)(=O)c2c(C)noc2C)cc1	78
c1ccc(Sc2cnc3ccccc3n2)cc1	-169*
Fc1ccc(-c2csc(Nc3ccccn3)n2)c(F)c1	-102*
CC1CCCCN1CCNC(=O)c1ccc2c(=O)n(CCc3ccccc3)c(=O)[nH]c2c1 (configuration not stated)	-79*
Clc1ccc(-n2ncc3c(NCCCn4ccnc4)ncnc32)cc1	-111*
CCOc1ccccc1/C=N/Nc1ccccc1[N+](=O)[O-]	-304*
CCCNC(=O)c1noc2c1CCc1ccccc1-2	-119*
COc1ccc2[nH]c3c(C)c4ccncc4c(C)c3c2c1	109
Cc1ccc(NC(=O)c2ccc(OC(F)(F)F)cc2)cc1S(=O)(=O)N(C)C	-76*
O=C(c1cc(COc2ccc3ncccc3c2)on1)N1CCC[C@H]1CO	-67*
Cc1ccn2cc(C(=O)Nc3nnc(C)s3)nc2c1	-111*
Cc1ccc(/C(N)=N/OC(=O)CSc2ccccc2)cc1	-185*
O=C(Nc1ccc(Br)cc1Cl)c1cnccn1	-70*
COc1ccc(C(=O)NNC(=O)c2cccc(F)c2)cc1	-82*
SMILES	aSyn UTR act
COc1cccc(/C=C/c2ccccn2)c1O	-98*
COc1ccc(O)c(-c2cc(-c3cccc(Br)c3)n[nH]2)c1	-132*
Cc1ccn(-c2cc(O)c(-n3ccc(C)n3)cc2O)n1	-85*
Nc1ccc(NC(=O)c2cccc(C(=O)Nc3ccc(N)cc3Cl)c2)c(Cl)c1	-85*
CC(C)(C)C(=O)Nc1nc(-c2ccccc2)ns1	-146*
CC(C)=C1C2C=CC1C1C(=O)N(c3ccc4c(c3)OCO4)C(=O)C21 (configuration not stated)	-86*
COc1ccc(C(=O)NNC2=Nc3cccc4cccc2c34)cc1	58
COc1ccc(-c2csc(NNC3=NCCCCC3)n2)cc1	-63*
CC(=O)c1ccc(NS(=O)(=O)c2c(C)cc(C)cc2C)cc1	-102*
COC(=O)c1ccc(NS(=O)(=O)NC(=O)c2cn(C)c3ccccc23)cc1	-84*
Cc1cc(C(=O)CSc2nc3ccccc3n2CCC#N)c(C)n1Cc1cccs1	-124*
Cc1ccc(C2=NNC3(CCOC(C)(C)C3)S2)cc1 (configuration not stated)	-164*
C/C(=N\NC(=O)c1ccccc1)c1nc2ccccc2n1C	62
COc1ccc(/C=C/C(=O)Nc2ccccc2C(=O)N2CCCC2)cc1	-86*
CCN(CC)C(=O)c1cc(-c2ccccc2OC)on1	-125*
Cc1ccc(NC(=O)N2C(=O)C3(OCCO3)c3ccccc32)cc1	-165*
O=C1C=C(c2ccc3[nH]ccc3c2)CCC1	-151*
CC(C)Oc1ccccc1/C=N/Nc1ccccc1[N+](=O)[O-]	-209*
O=C(Nc1cc(Cl)cc(Cl)c1)c1cnn2cccnc12	-97*
Cc1ccc(-c2cc(C(=O)NCCCN3CCCC3)c3ccccc3n2)cc1C	-63*
Cc1ccc(C(=O)NC2CCCCCC2)cc1S(=O)(=O)N1CCOCC1	-70*
COc1ccccc1NC(=O)c1cnc(Nc2ccccc2OC)c2ccccc12	101
CCCNC(=O)Nc1nc2ccccc2s1	-118*
COc1ccc(/C=C/c2ccncc2)cc1	-96*
CCc1ccc(NC(=O)C(=O)NCc2ccccn2)cc1	-144*
SMILES	aSyn UTR act
O=C(COC(=O)c1ccc(O)cc1O)c1ccc(Cl)cc1	-96*
CCCc1ccc2oc(C(=O)NCCCN3CCOCC3)c(C)c2c1	-96*
CC(=O)Oc1ccccc1-c1nc(C)nc(N(C)C(C)=O)n1	-70*
CCCc1nn(C)c(C(=O)Nc2ccc(C)c(C)c2)c1Cl	-102*
Cc1ccc(NC(=S)NCCCN2CCOCC2)cc1	-63*
OCCN1CCN(CCCN2c3ccccc3Sc3ccc(C(F)(F)F)cc32)CC1	-65*
CCn1c(/C=C/c2c[nH]c3ccccc23)nc2ccccc2c1=O	-176*
Cc1cc(/C=C(\C#N)C(=O)NC2CC2)c(C)[nH]1	-145*
Cc1cc(NC(=O)c2ccccc2)ncc1NC(=O)c1cccs1	-103*
CCc1ccc(CCC(=O)Nc2ccc(Cl)cc2)o1	-67*
Cc1cc(Cl)ccc1OCCCC(=O)N1CCOCC1	-95*
CC(=O)c1sc(-c2ccc(F)cc2F)nc1C	-75*
Cc1ccc(-c2noc(CSc3ccccc3)n2)cc1	-84*
Cc1cc(C(=O)COC(=O)c2ccc[nH]c2=O)c(C)n1C	-68*
COc1cccc(NC(=O)c2cnn(-c3ccccc3)c2C)c1	-91*
N#CC(c1cccc(Cl)c1)c1ccc2c(C(F)(F)F)cc(C(F)(F)F)nc2n1 (configuration not stated)	97
Cc1nc(NC(=O)c2ccc(OCC(C)C)cc2)sc1Cc1ccc2c(c1)OCO2	-85*
COc1ccc(/C=N\NC(=O)c2cccc(F)c2)cc1COc1ccccc1	88
O=C1c2ccsc2SCCN1Cc1ccccc1	-65*
COc1cccc(-c2nnc(NC(=O)c3ccco3)s2)c1	-97*
CCc1ccc(OCc2ccc(C(=O)OC)o2)cc1	-220*
COc1ccc(/C=N/Nc2nnc(-c3ncc[nH]3)c3ccccc23)cc1	-203*
O=C(Oc1ccc(OC(=O)C2CCC2)cc1)C1CCC1	-65*
Cc1ccc(-n2nc(C)c3c(C)c(CCC(=O)Nc4ccc(CN5CCCC5)cc4)c(C)nc32)cc1	104
Cc1cccc(C)c1NC(=O)c1c[nH]c2ccccc12	-120*
Cc1ccc(C)c(OCC(=O)Nc2c[nH]c(=O)[nH]c2=O)c1	81
Cc1c(C)c2ccc(OCC(=O)Nc3nccs3)cc2oc1=O	66
COc1ccc(NC(=S)Nc2ccc3nccnc3c2)cc1	-227*
